In PubChem BioAssay (Tox21) one finds Potency and outcome data, which are given here for 30 molecules.

Test [1] addresses Retinoic acid receptor RXR-alpha (Homo sapiens) (UniProt P19793). Put plainly: qHTS assay to identify small molecule agonists of the RXR signaling pathway (AID 1159527; calls by dose curve; note: nearly all actives have a fitted effect of over 35% in size; note: potency is the fitted concentration of half-maximal effect). Summed up:
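GeneBLAzer RXR-alpha-UAS-bla HEK 293T cells in medium with 2% charcoal-stripped FBS, pre-incubated 5 hr at 37 C, then exposed to compounds 16 hr. Beta-lactamase reporter read by FRET substrate, 2 hr room temperature, 460/530 nm emission.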

A short description of test [2]: qHTS assay to identify small molecule antagonists of the retinoid acid receptor (RAR) signaling pathway - cell viability counter screen (AID 1159551). Note: nearly all actives have a fitted effect of over 35% in size. Summed up:
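Seed C3RL4 cells; next day add compound, then retinol to 1 uM final; incubate 6 h at 37 C; add CellTiter-Glo; read luminescence after 30 min at RT.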
In general terms: In qHTS, concentration-response curves come from the screen itself.

A short description of test [3]: qHTS assay to identify small molecule antagonists of the retinoic acid receptor (RAR) signaling pathway (AID 1159552; note: nearly all actives have a fitted effect of over 50% in size). Summed up:
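RARE-luc C3RL4 cells; cpds + 1 uM (final) retinol, 6 hr, 37 C/5% CO2; luciferase reagent, 30 min RT, luminescence readout. Inhibitors of retinol-driven signal scored.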

The nature of test [4]: qHTS assay to identify small molecule agonists of the retinoic acid receptor (RAR) signaling pathway (AID 1159553). Note: potency is the fitted concentration of half-maximal effect. The note with it: C3RL4 RARE luciferase reporter, agonist, 6 h; activation: at 73.3 µM (top of the series) unless noted. Summed up: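 Activation of retinol signaling was monitored via a RARE luciferase reporter in C3RL4 cells. After 6 hr compound treatment at 37 C, detection reagent was added for 30 min at room temperature before luminescence reading.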

Test [5] has as its target Luciferin 4-monooxygenase (Photinus pyralis) (UniProt P08659). Nature of the test: qHTS assay to identify small molecule inhibitors of firefly luciferase (AID 1224835). Note: nearly all actives have a fitted effect of over 25% in size. Note: potency is the fitted concentration of half-maximal effect. Summed up:
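Biochemical qHTS: compounds run as interplate titrations against purified firefly enzyme, with D-luciferin and ATP each at its KM concentration. Light output recorded by CCD imaging.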

Test [6] is described as follows: qHTS assay to identify small molecule antagonists of the estrogen related receptor (ERR) signaling pathway from Tox21 library - cell viability counter screen (AID 1224834). Note: nearly all actives have a fitted effect of over 30% in size. Note: potency is the fitted concentration of half-maximal effect. The essentials:
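CellTiter-Fluor fluorescence measured; ERR cells; 17.5 h compound incubation at 37 C; 30 min reagent step.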

Test [7] is described as follows: qHTS assay to identify small molecule agonists of the constitutive androstane receptor (CAR) signaling pathway - cell viability counter screen (AID 1224836). Note: nearly all actives have a fitted effect of over 45% in size. Summed up:
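HepG2 cells stably carrying hCAR and a CYP2B6-2.2kb reporter were plated 4 h, then given compounds at 15 concentrations plus PK11195 (final 0.75 uM). After 23 h at 37 C, viability was read by CellTiter-Fluor fluorescence.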

Test [8] is described as follows: qHTS assay to identify small molecule agonists of the RXR signaling pathway - cell viability counter screen (AID 1159529). Note: nearly all actives have a fitted effect of over 50% in size. Note: potency is the fitted concentration of half-maximal effect. The essentials: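 RXR-alpha-UAS-bla HEK 293T cells in medium with 2% charcoal-stripped FBS were preincubated 5 hr, then exposed to compounds for 16 hr at 37 C. Viability was read as CellTiter-Glo luminescence after 30 min at room temperature.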

Test [9] can be described thus: qHTS assay to identify small molecule antagonists of the estrogen related receptor (ERR) signaling pathway - cell viability counter screen (AID 1224818).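 Note: viability measured after 17.5 h of compound exposure.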 The essentials:
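In the same ERR cell assay, compound-treated wells (17.5 h, 37 C) were multiplexed with a fluorogenic viability reagent, CellTiter-Fluor, read after 30 min to flag cytotoxic substances.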

The nature of test [10]: qHTS assay to identify small molecule antagonists of the estrogen related receptor signaling pathway with the pleiotropic PPARgamma coactivator (PGC) cell viability counter screen (AID 1224822). Summed up: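 Compounds in DMSO, with positive and negative controls, were applied to PGC/ERR cells (2,000/well) and left 17.5 h at 37 C before CellTiter-Fluor detection.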

Values joined by “and” are separate entries in the source; they are usually repeats but may differ in a detail not shown here. Identical values can stand only once. Inconclusive results are not listed. A structure can be active in one record and inactive in another. Active and inactive are the calls of the source. Unless noted, calls come from the whole dose curve; as a rule, active = well fitted curve in the direction sought with a large enough effect in the repeat runs; inconclusive = weak or mixed curves; inactive = no such curve, though single readings can be large; an effect the other way counts as inactive or inconclusive.

Luciferin 4-monooxygenase (Photinus pyralis), sequence (P08659 whole entry, looked up): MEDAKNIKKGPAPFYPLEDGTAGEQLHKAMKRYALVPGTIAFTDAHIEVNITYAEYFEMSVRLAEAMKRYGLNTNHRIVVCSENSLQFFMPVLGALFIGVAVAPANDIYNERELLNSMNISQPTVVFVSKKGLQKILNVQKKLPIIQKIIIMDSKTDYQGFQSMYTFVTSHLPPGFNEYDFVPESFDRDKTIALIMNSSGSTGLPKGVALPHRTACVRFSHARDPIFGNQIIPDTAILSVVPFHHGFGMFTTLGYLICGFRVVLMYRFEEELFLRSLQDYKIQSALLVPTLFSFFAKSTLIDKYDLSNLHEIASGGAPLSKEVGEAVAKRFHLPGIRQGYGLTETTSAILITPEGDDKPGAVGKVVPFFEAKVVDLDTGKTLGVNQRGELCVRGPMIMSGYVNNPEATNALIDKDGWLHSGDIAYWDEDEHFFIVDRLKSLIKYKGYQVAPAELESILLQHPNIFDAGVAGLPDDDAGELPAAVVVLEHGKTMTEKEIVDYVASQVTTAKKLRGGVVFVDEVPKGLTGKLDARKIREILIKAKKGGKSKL
Retinoic acid receptor RXR-alpha (Homo sapiens), sequence (P19793 whole entry, looked up): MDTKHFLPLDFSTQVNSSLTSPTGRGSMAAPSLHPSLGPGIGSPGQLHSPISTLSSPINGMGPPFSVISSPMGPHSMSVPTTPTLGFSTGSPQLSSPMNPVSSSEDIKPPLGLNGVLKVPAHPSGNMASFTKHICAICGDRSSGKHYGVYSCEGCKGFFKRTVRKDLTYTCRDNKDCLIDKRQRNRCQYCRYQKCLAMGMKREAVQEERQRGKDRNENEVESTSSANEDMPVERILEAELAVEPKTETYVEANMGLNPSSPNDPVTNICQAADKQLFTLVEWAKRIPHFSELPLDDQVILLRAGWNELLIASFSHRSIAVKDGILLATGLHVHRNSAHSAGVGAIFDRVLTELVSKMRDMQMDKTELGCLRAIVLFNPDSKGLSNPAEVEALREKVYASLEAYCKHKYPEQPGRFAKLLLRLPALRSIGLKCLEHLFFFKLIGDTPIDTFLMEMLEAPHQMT

As for `Nc1ccc(Br)cc1`, the Potency result in [1], in test [3], in test [4] and in test [5] was “inactive” each time. Also, the molecule was called inactive in [2].

Regarding `c1cc2c3c(cccc3c1)CC2`, the Potency result in [1], in test [3], in test [4], in test [6] and in test [5] was “inactive” in each case. Also, the call in [2] was inactive.

For `CC(C)OC(=O)Nc1ccccc1`, the Potency result in test [1], in [3], in test [6] and in test [7] was “inactive” each time. Besides, the call in [2] was inactive. In addition, the Potency was 30.7 µM (active) in test [4]; 40 µM (active) and 35.6 µM (active) in [5].

Regarding `O=NN1CCCCCCC1`, the Potency result in [1], in [3], in test [4], in test [6], in test [5] and in test [7] was “inactive” in each case. For the same molecule, in test [2], the result was inactive.

As to `CN(C)[C@@H]1C(=O)C(C(N)=O)=C(O)[C@@]2(O)C(=O)C3=C(O)c4c(O)cccc4[C@@](C)(O)[C@H]3C[C@@H]12`, in test [1], the Potency entry was “inactive”. In test [2], the molecule was classed as inactive.

`O=Cc1cccc(Oc2ccccc2)c1`: the Potency entry in test [1], in [8], in test [3], in test [4], in test [5] and in test [7] was “inactive” throughout. For the same molecule, the result in test [2] was inactive.

In the case of `CCCCCOC(=O)c1ccccc1C(=O)OCCCCC`, the Potency result in test [1], in [8] and in test [5] was “inactive” throughout. Further, the molecule was classed as inactive in test [2].

Consider `CCC12COCN1COC2`, for which the Potency entry in test [1], in test [8], in test [5] and in test [7] was “inactive” throughout. Further, the call in test [2] was inactive.

Regarding `CN1C(=O)CN=C(c2ccccc2)c2cc(Cl)ccc21`, the Potency entry in [1], in [8], in test [4], in test [6] and in test [7] was “inactive” throughout. Further, in test [2], the molecule was classed as inactive.

For the molecule `O=c1[nH]c(=O)[nH]c(=O)[nH]1`, the Potency result in [1], in test [3], in test [4], in test [6], in test [5] and in test [7] was “inactive” throughout. The molecule was classed as inactive in test [2].

With `c1ccc(OP(Oc2ccccc2)Oc2ccccc2)cc1`, the Potency result in [1], in [8], in test [6] and in test [5] was “inactive” throughout. Further, the call in [2] was inactive.

In the case of `CC(C)NC(=O)N1CC(=O)N(c2cc(Cl)cc(Cl)c2)C1=O`, the Potency entry in test [1], in test [8], in [6] and in test [5] was “inactive” each time. The result in [2] was inactive.

Consider `CC(NC(C)(C)C)C(=O)c1cccc(Cl)c1` (stereo not drawn), for which the Potency result in test [1], in test [8], in test [6], in test [5] and in test [7] was “inactive” in each case. The outcome in test [2], in [9] and in [10] was inactive.

Take `O=[N+]([O-])c1ccc(Oc2ccc(Cl)cc2Cl)cc1`: the Potency is 696 nM (active) in test [1]; 43.9 µM (active) and inactive in [8]. The outcome in test [2] was inactive. Besides, the Potency result in test [5] and in [7] was “inactive” throughout.

For the molecule `CN(N=O)c1ccccc1`, the Potency entry in test [1], in test [8] and in test [5] was “inactive” each time. In addition, the result in [2] was inactive.

Take `CCCCCCCCCCCC#N`: the Potency result in [1], in [8], in test [6] and in [5] was “inactive” in each case. The outcome in [2] was inactive.

Consider `CCOP(OCC)OCC`, for which the Potency in test [1] is 22.3 µM (active) and inactive. Moreover, the outcome in test [2] was inactive. In addition, the Potency result in test [3], in test [4] and in [5] was “inactive” each time.

As to `COC(=O)NS(=O)(=O)c1ccc(N)cc1`, the Potency result in test [1], in [8], in test [6], in [5] and in [7] was “inactive” each time. Further, the call in test [2] was inactive.

Turning to `O=c1ccc(=O)[nH][nH]1`, the Potency result in [1], in test [8], in [6] and in [5] was “inactive” in each case. Moreover, the molecule was called inactive in [2].

Consider `OCCN(CCO)CCO`, for which the Potency entry in test [1], in [3], in test [4], in [6] and in test [5] was “inactive” in each case. Also, the call in [2] was inactive.

With `CCC[N+](=O)[O-]`, the Potency entry in test [1] is “inactive”. Also, the Potency in test [8] is 30.3 µM (active) and inactive; in test [6], 26.8 µM (active) and inactive; in test [5], 34.9 µM (active) and inactive. The molecule was called inactive in test [2].

`CC(C#N)CCC#N` (stereo not drawn): the Potency entry in test [1], in test [3], in test [4], in [6], in [5] and in test [7] was “inactive” each time. Besides, in [2], the molecule was classed as inactive.

In the case of `Clc1ccccc1Cl`, the Potency result in test [1], in test [3], in [4], in test [6] and in test [5] was “inactive” throughout. For the same molecule, the molecule was classed as inactive in [2].

Turning to `CC(C)OC(=O)Nc1cccc(Cl)c1`, the Potency result in test [1] and in [3] was “inactive” throughout. Moreover, the call in [2] was inactive. Besides, the Potency was 6.11 µM (active) in test [4]; 31.3 µM (active) and 35.6 µM (active) in test [5].

With `CC(C)(C)OOC(C)(C)C`, the Potency result in [1], in test [8], in [6] and in [5] was “inactive” each time. In addition, the molecule was called inactive in [2].

`CN=C=S`: the Potency entry in [1], in [3], in test [4], in test [6], in test [5] and in [7] was “inactive” in each case. Besides, in [2], the result was inactive.

For `[N-]=[N+]=[N-]`, the Potency entry in test [1], in test [6] and in test [5] was “inactive” each time. Also, the result in [2] was inactive.

Turning to `CCCCN(CCCC)SN(C)C(=O)Oc1cccc2c1OC(C)(C)C2`, the result in test [2] was inactive. The Potency result in [6], in test [5] and in [7] was “inactive” in each case.

On to `CCN(CC)CCO`, for which the Potency result in test [8], in test [5] and in test [7] was “inactive” throughout. In addition, in test [2], the call was inactive.

Take `CCOP(=S)(OCC)SCCSCC`: the Potency entry in test [1], in test [3], in [4], in test [5] and in test [7] was “inactive” each time. Besides, the outcome in test [2] was inactive.
